Screens: PubChem BioAssay, National Center for Advancing Translational Sciences (NCATS)
Vaccinia Venus – vaccinia inhibition (Venus reporter); Potency, µM (titrated, usually from 36.5 µM), hits mostly inhibitors; actives 0.46% (n = 330,000); Vaccinia virus Venus reporter expression, fluorescence; AID 720580; calls by dose curve; tested in A549 cells; further: nearly all actives have a fitted effect of over 30% in size
LASV entry inh – inhibitors of Lassa virus binding or cell entry; Lassa virus pseudotype entry inhibition, cell reporter; Potency, µM (top dose mostly 37.9 µM), usual class: inhibitors; actives 1.2% (n = 300,000); AID 540256; calls by dose curve; tested in HEK293 cells; further: nearly all actives have a fitted effect of over 50% in size
VACV mCherry inh – inhibitors of vaccinia virus infection (mCherry reporter signal); Vaccinia virus mCherry reporter infection, fluorescence; AID 720579; actives 0.63% (n = 310,000); Potency, µM (highest dose often 36.5 µM), hits mostly inhibitors; calls by dose curve; tested in A549 cells; further: nearly all actives have a fitted effect of over 35% in size
Cycloheximide cs – counter-screen for Shiga toxin inhibitors: cycloheximide protein synthesis inhibition; cell reporter, cycloheximide protein synthesis inhibition counterscreen; actives 12% (n = 300,000); AID 2314; max response, %; in the data active means max response mostly above about 13%, no sharp cut-off; inactive means mostly below about 14%; further: read at 38.3 µM for the half of the compounds with a filed dose
Shiga inhibitor – Shiga toxin inhibition; Vero cells, Shiga toxin protein synthesis inhibition reporter; actives 9.2% (n = 290,000); inhibition, % at 38.7 µM; in the data active means inhibition mostly above about 28%, no sharp cut-off; inactive means mostly below about 43%
Marburg entry inh – Marburg virus entry inhibition. Marburg virus pseudotyped entry inhibition, cell reporter. Potency, µM (series often up to 37.8 µM), usual class: inhibitors. actives 1.8% (n = 300,000); calls by dose curve; tested in HEK293 cells
A number is an active result; – = inactive; ? = inconclusive; · = no result given; + = active, no number; ! = a repeat was not active; [ ] = dose if it differs, or a comment. Only a selection was taken, and hits are over-represented in it overall.

SMILES | Vaccinia Venus | LASV entry inh | VACV mCherry inh | Cycloheximide cs | Shiga inhibitor | Marburg entry inh
CCn1c(C)nc2cc(C(=O)N/N=C/c3cccc(O)c3O)ccc21 | ? | ? | 12.6µM | 31.4 | 67.2 | ?
CON(C)c1nc(Oc2ccc(=O)[nH]n2)nc(N(C)C)n1 | · | – | · | – | – | –
O=C(Nc1ccc(Cl)cc1)Nc1nc(-c2ccccc2O)cs1 | · | · | · | – | 19.9 | ·
COc1ccc(-c2ccc(=O)n(Cc3c(F)cccc3Cl)n2)cc1 | · | · | · | 23 | 48 | ·
COc1ccc(COC(=O)N/N=C2\C[C@@H](O)[C@@H](O)[C@@H]3[C@@H]4C(=O)N(Cc5ccccc5)C(=O)[C@@H]4CC[C@H]23)cc1 | · | · | · | · | · | –
CN(C)c1cc(F)c(C=O)cc1F | – | · | – | · | · | ·
N#Cc1cnc(Sc2ccccc2)nc1 | – | – | – | – | – | –
CCOC(=O)C1CCCN(c2ncnc3c2cnn3-c2ccc(Cl)cc2)C1 (stereo unspecified) | · | ? | · | 16.6 | – | ?
S=C(NCc1ccco1)N/N=C/c1ccncc1 | – | – | – | – | – | –
O=C(COC(=O)c1n[nH]c2ccccc12)Nc1ccc([N+](=O)[O-])cc1 | – | ? | – | – | 22.7 | –
N/C(=N\OCC(=O)Nc1ccccc1)c1nonc1N | – | – | – | – | – | –
Cc1cc(C)n2cc(-c3ccc(Cl)cc3)c(C(=O)O)c2n1 | – | – | – | 22.3 | 50.9 | –
Cc1ccc(OC(C)C(=O)Nc2ccncc2)cc1 (stereo unspecified) | · | · | · | – | – | ·
Cc1ccc(C(=O)Nc2onc3c2CCCC3)cc1 | – | ? | – | · | · | ?
CCOc1cccc(C(=O)N(Cc2ccc(N(C)C)cc2)CC2CCCO2)c1 (stereo unspecified) | – | ? | – | · | · | –
COc1ccccc1N1CCN(CC(O)COc2ccc(C)cc2C)CC1 (stereo unspecified) | – | ? | – | – | – | ?
O=C(Nc1cccc(Cl)c1)OCC#CCCl | · | · | · | – | – | ·
CCOc1ccccc1NC(=O)c1cc(S(=O)(=O)NCc2ccco2)ccc1F | · | · | · | 42 | 35 | ·
CC(=O)c1ccc(NC(=O)CCOc2ccccc2)cc1 | – | – | – | · | · | ·
COc1ccccc1Nc1ncnc2c1c(C)c(C)n2CCO | – | – | – | 42 | 61 | –
Cc1cccc(N(C)C(=O)c2cc3cc4ccc(C)cc4nc3o2)c1 | – | ? | – | 39 | + | ?
CCN(CC(=O)Nc1ccc(NC(C)=O)cc1)C(=O)/C=C/c1ccco1 | – | – | – | · | · | –
Cn1c(NCc2ccccc2O)nc2ccccc21 | – | – | – | 38.4 | – | –
CCCCNc1c(C(=O)OCC)c(C)nc2c1cnn2CC | – | – | – | · | · | ?
Cc1cc(C)n(Cc2ccc(Cl)cc2Cl)c(=O)c1S(=O)(=O)c1ccccc1 | – | ? | · | 11 | – | –
SMILES | Vaccinia Venus | LASV entry inh | VACV mCherry inh | Cycloheximide cs | Shiga inhibitor | Marburg entry inh
CCC(C)Sc1oc(-c2ccco2)nc1S(=O)(=O)c1ccc(Cl)cc1 (stereo unspecified) | – | – | – | · | · | –
O=c1[nH]c(-c2ccncc2)nc2ccccc12 | – | – | – | – | – | –
O=C1CN(C(=O)/C=C/c2ccc(Br)cc2)CCN1 | – | ? | – | 17 | – | –
CSc1ccccc1NC(=O)COc1ccc(Cl)cc1C | – | – | – | 40 | 48 | –
O=C(Nc1cccc(O)c1)c1ccc(S(=O)(=O)N2CCCCCC2)cc1 | – | ? | – | 18 | 52 | ?
Cc1ccc(Nc2ncnc3sccc23)c(C)c1 | – | ? | – | 15.0 | 62.1 | –
C[C@H]1C(C(=O)N2CCCC2)=Cc2[nH]c(=O)[nH]c2C=C1c1ccccc1 | · | · | · | · | · | –
CCN(CC)S(=O)(=O)c1cccc(-c2nnc(SCc3nc4ccccc4s3)o2)c1 | 28.2µM | ? | · | 22.8 | – | ?
Cc1ccc(C(=O)Nc2cccc3cccnc23)cc1C | – | ? | – | 29.4 | · | –
CC(=O)Nc1sc(N/N=C\c2ccccc2Cl)nc1-c1cccs1 | ? | – | 11.2µM | 73.1 | 81.6 | –
Cc1c(C(=O)N(C)Cc2cscn2)sc2ncnc(NC[C@H]3CCc4ccccc4O3)c12 | – | · | – | · | · | ·
COc1ccc(C(CNC(=O)COc2cc(C)cc(C)c2)N2CCOCC2)cc1 (stereo unspecified) | – | – | – | · | · | –
COc1cc(C2CC(c3cccs3)=NN2C(=O)CCl)ccc1OC(F)F (stereo unspecified) | – | ? | – | – | 63 | ?
COc1cc(-c2nnc(NC(=O)CCS(=O)(=O)c3ccccc3)o2)cc(OC)c1OC | 5.6µM | – | 3.5µM | · | · | –
CC(C)COc1cccc(-c2cc(C(=O)N/N=C/c3ccncc3)c3ccccc3n2)c1 | – | ? | ? | – | – | 2.8µM
Cc1cc2cc(CN(CC3CCCO3)C(=S)Nc3ccccc3)c(=O)[nH]c2cc1C (stereo unspecified) | ? | 7.08µM | – | – | – | ?
CCC(CC)C(=O)Nc1ccc2nc(SCC(=O)N3c4ccccc4CC3C)sc2c1 (stereo unspecified) | – | ? | – | · | · | ?
CCn1nc(-c2cccs2)nc2c(=O)n(C)c(=O)nc1-2 | 0.79µM | ? | · | 26 | 26 | 0.89µM
CCN(CC)c1ccc(/C=N/NC(=O)c2ccc([N+](=O)[O-])cc2)cc1 | – | · | – | – | – | ·
CC(=O)Nc1cccc(NC(=O)COc2ccc3c(c2)OCO3)c1 | – | – | – | 27.5 | 59.8 | ?
Cc1ccc(C(=O)Nc2cccc(C(=O)O)c2)cc1S(=O)(=O)N1CCCCC1 | – | ? | · | 87 | 132 | ?
Cc1cccc(C)c1C(O)c1ncc(-c2ccccc2C(F)(F)F)[nH]1 (stereo unspecified) | – | · | – | · | · | ·
O=C(c1cc2c(s1)-c1ccccc1OC2)N1CCC2(CC1)OCCO2 | – | – | ? | 40 | 39 | –
COC(=O)c1ccc(OC(=O)CS(=O)c2ccccc2[N+](=O)[O-])cc1 (stereo unspecified) | – | – | – | – | – | –
COc1ccccc1-c1nc2c(c(SCC(=O)Nc3ccc(C)c(C)c3)n1)Cc1c(CO)cnc(C)c1O2 | – | – | – | · | · | ·
SMILES | Vaccinia Venus | LASV entry inh | VACV mCherry inh | Cycloheximide cs | Shiga inhibitor | Marburg entry inh
O=c1ccc2c(o1)/C(=C/C=C(Cl)Cl)CCC2 | ? | – | 10µM | – | – | –
CCc1nc(NC(C)(C)C)c2cnn(-c3ccccc3)c2n1 | – | – | – | 41 | 99 | –
N#Cc1nc(COc2ccccc2F)oc1NCCc1ccccc1 | – | – | – | 27 | 57 | –
Cc1ccc(S(=O)(=O)/N=C2/C=C(C3C(=O)CC(C)(C)CC3=O)C(=O)c3ccccc32)cc1 | ? | – | ? | 41 | 140 | ?
O=C(CSc1nc2ccccc2c(=O)n1-c1ccccc1)N1CCc2ccccc2C1 | – | 10µM | – | – | – | ?
C1=C(c2ccc3c(c2)CN(Cc2cccn2-c2ncccn2)CCO3)Cc2ccccc21 | – | · | – | · | · | ·
CCCS(=O)(=O)c1ccc(COC(=O)Cc2ccc([N+](=O)[O-])cc2)cc1 | · | · | · | – | · | ·
COC(=O)c1ccc(NC(=S)NCc2ccco2)cc1 | – | – | – | – | – | –
CC(C)(C)c1ccc(OCC(=O)Nc2ccc(C(=O)Nc3ccccc3C(=O)O)cc2)cc1 | – | – | – | – | – | ?
CC(CN1CCCCC1)OC(=O)c1cccc(F)c1 (stereo unspecified) | – | ? | – | 18.0 | 28.2 | ?
N#CC12C(N)=NC3(OCCO3)C1(C#N)C1=C(CCC1)NC2c1ccccc1 (stereo unspecified) | – | – | · | 17 | – | –
Cc1ccc(-n2c3nc(=O)n(C)c(=O)c-3cc3c(Cl)cccc32)c(C)c1 | – | – | – | · | · | ?
CCN(Cc1ccccc1)S(=O)(=O)c1cc(C(=O)NC(C)C2CC3CCC2C3)ccc1OC (stereo unspecified) | ? | 3.2µM | – | – | – | ?
C#CCn1c(/C=C/c2ccc(Cl)cc2)nc2ccccc21 | – | ? | – | · | · | ?
CC1Cc2cc(/C(O)=C3/C(=O)C(=O)N(CCN4CCOCC4)C3c3cccc(O)c3)ccc2O1 (stereo unspecified) | · | – | · | 62 | 91 | –
CCN1CCN(C(=O)c2cnn(-c3cccc(Cl)c3)c2C2CCN(C(=O)OC(C)(C)C)CC2)CC1 | – | 7.1µM | – | · | · | ·
